Assay results reported in PubChem BioAssay (NCATS).
Inconclusive results are not listed. Activity calls are given as the source filed them. Unless noted, calls come from the whole dose curve; as a rule, active = well fitted curve in the direction sought with a large enough effect; inconclusive = small, poorly fitted or top-dose-only effect, or another doubt; inactive = no such curve, though single readings can be large; an effect the other way counts as inactive or inconclusive.

Assays:
[1] = Cell Viability - BJ (AID 421; calls by dose curve;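 note: potency is the fitted concentration of half-maximal effect; cells exposed to compound for 40 hours at 37 °C before readout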); settings: BJ fibroblast viability, qHTS
Summary of the method: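 Cytotoxicity in human BJ foreskin fibroblasts is scored as loss of cellular ATP after a 40-hour exposure, measured by luciferase luminescence. Controls are DMSO and 100 uM tamoxifen.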

[2] = Cell Viability - Jurkat (AID 426;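 active = dose-dependent loss of cell ATP signal giving a full or clear fitted curve, ranked by lower potency value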; note: potency is the fitted concentration of half-maximal effect); settings: qHTS
Summary of the method: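 Luminescent ATP read-out (CellTiter-Glo, 20 min at room temperature) after 40 hr compound exposure at 37 °C of Jurkat E6-1 cells, 5000/well. Decreased ATP taken as cytotoxicity; AC50 from standard Hill equation.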

[3] = Cell Viability - Hek293 (AID 427;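 active = compounds whose dose-response curve shows a full or clear partial loss of cell viability, called from curve shape rather than a numeric limit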;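 note: potency is the fitted concentration of half-maximal effect; cells exposed to compound for 40 hours at 37 °C before reading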); settings: qHTS
Summary of the method: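 qHTS, human embryonic kidney (adenovirus-transformed) cells; 40 hr cpd, 37 °C; CellTiter-Glo ATP luminescence. Norm: DMSO = 0, 100 uM tamoxifen = 100% inhibition. Hill-fit AC50.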

[4] = Cell Viability - HepG2 (AID 433; calls by dose curve;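 note: potency is the fitted concentration of half-maximal effect; potency for ATP loss meaning cytotoxicity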); settings: qHTS
Summary of the method: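 HepG2 cells, 1500 per well, treated 40 hr at 37 °C in complete medium; viability from intracellular ATP by CellTiter-Glo luminescence. Normalized to DMSO and 100 uM tamoxifen; AC50 from Hill fit of qHTS concentration-response.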

[5] = Cell Viability - SK-N-SH (AID 435; calls by dose curve; note: potency is the fitted concentration of half-maximal effect); settings: SK-N-SH neuroblastoma cell viability qHTS
Summary of the method: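 SK-N-SH neuroblastoma cells (1500/well) treated 40 h at 37 °C in complete medium; viability read as cellular ATP by CellTiter-Glo luminescence. Normalized to DMSO and 100 uM tamoxifen; AC50 from Hill fits of qHTS concentration-response.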

[6] = molecular target: Mitogen-activated protein kinase 10 (Mus musculus) (UniProt Q61831); test: JNK3 AlphaScreen Assay (AID 530; active = well fitted curve in either direction with a large enough effect, not every such curve was filed as active;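 note: kinase came from lysate of stimulated human HepG2 cells; signal reports phosphorylation of biotinylated GST-cJun 1-79 at Ser73 with 10 µM ATP; % is set by controls: 0 for no effect and ±100 for the full control effect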); settings: JNK3 lysate, c-Jun phosphorylation; series mostly up to 57.1 µM
Summary of the method: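 Kinase buffer: 20 mM Tris-HCl pH 7.6, 10 mM MgCl2, 1 mM DTT, 0.1 mM Na3VO4, 0.01% Tween-20; ATP 10 uM. Substrate biotin-GST-cJun(1-79), enzyme from activated HepG2 lysates. Detection by Ser73 phospho-antibody AlphaScreen.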

[7] = Cell Viability - N2a (AID 540); settings: N2a mouse neuroblastoma cell viability; activity change, negative = cytotoxicity: at 92.2 µM (top of the series);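 note: plate controls were DMSO alone for no effect and tamoxifen control for full effect; nearly all actives have a fitted effect of over 45% in size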
Summary of the method: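 N2a mouse neuroblastoma, 1500 cells/well, 5 hr settle; compound 40 hr, 37 °C; CellTiter-Glo 20 min RT; luminescence; Hill-fit AC50.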

[8] = Cell Viability - NIH 3T3 (AID 541); settings: NIH 3T3 cell viability, qHTS; activity change, negative = cytotoxicity: at 92.2 µM (top of the series);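 note: plate controls were DMSO alone for no effect and tamoxifen positive control for full effect; nearly all actives have a fitted effect of over 25% in size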
Summary of the method: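 qHTS format; 40 hr compound exposure, 37 °C; CellTiter-Glo luminescence (cellular ATP) read-out after 20 min at RT. Decrease in ATP = cytotoxicity; AC50 from standard Hill fit.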

[9] = Cell Viability - HUV-EC-C (AID 542); settings: HUV-EC-C endothelial cell viability, qHTS; series mostly up to 92.2 µM; note: % is set by controls: 0 for no effect and ±100 for the full control effect; nearly all actives have a fitted effect of over 35% in size
Summary of the method: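 Luminescent ATP read-out (CellTiter-Glo, 20 min room temperature) after 40 hr compound treatment of HUV-EC-C cells at 37 °C. Concentration-response data fitted with the standard Hill equation to give AC50; tamoxifen and doxorubicin served as positive controls.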

[10] = Cell Viability - H-4-II-E (AID 543); settings: H-4-II-E rat hepatoma viability; series mostly up to 92.2 µM; note: % is set by controls: 0 for no effect and ±100 for the full control effect; nearly all actives have a fitted effect of over 35% in size
Summary of the method: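 qHTS, rat hepatoma H-4-II-E, 1500 cells/well; 40 hr compound exposure, 37 °C; CellTiter-Glo ATP luminescence after 20 min RT; AC50 by standard Hill fit.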

[11] = Cell Viability - SH-SY5Y (AID 544); settings: SH-SY5Y neuroblastoma cell viability; viability change, negative = cytotoxic: at 92.2 µM (top of the series); note: nearly all actives have a fitted effect of over 55% in size
Summary of the method: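 SH-SY5Y, 1500 cells/well, 5 hr pre-incubation 37 °C; cpd 40 hr 37 °C; CellTiter-Glo 20 min RT; luminescence (ATP) read. qHTS concentration-response, Hill fit → AC50. Tamoxifen, doxorubicin as positive controls.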

[12] = Cell Viability - Renal Proximal Tubule (AID 545); settings: renal proximal tubule cells viability, primary cells of rat origin; series mostly up to 91.7 µM; note: nearly all actives have a fitted effect of over 40% in size
Summary of the method: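 Rat renal proximal tubule primary cells, 1000/well, exposed to compounds for 40 hr at 37 °C in complete medium; cellular ATP read by CellTiter-Glo luminescence. AC50 from concentration-response fitted with standard Hill equation.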

[13] = Cell Viability - Mesenchymal (AID 546); settings: mesenchymal cells viability, qHTS; series mostly up to 91.7 µM;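 note: cells exposed to compound for 40 hours before reading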
Summary of the method: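 CellTiter-Glo luminescence (intracellular ATP, 20 min room temperature) after 40 hr compound exposure at 37 °C of 1000 glomerulus-derived human kidney mesenchymal cells/well; AC50 values obtained by fitting qHTS concentration-response data to the Hill equation.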

[14] = Cellular Toxicity (caspase-3) HepG2 (AID 654); settings: HepG2 caspase-3 activation, luminescence; series mostly up to 92.2 µM;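 note: cells exposed to compound for 16 hours before reading; 0% = DMSO alone and 100% = caspase signal from 100 µM tamoxifen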
Summary of the method: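 Luminescent Caspase-Glo 3/7 readout after 16 hr compound exposure of human hepatocellular carcinoma HepG2 cells at 37 °C; qHTS concentration-response, normalized DMSO = 0%, 100 uM tamoxifen = 100%; AC50 by standard Hill equation.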

[15] = Cellular Toxicity (caspase-3) Jurkat (AID 655); settings: Jurkat caspase-3 activation, luminescence; caspase-3 activation: at 92.2 µM (top of the series), DMSO = 0%, tamoxifen = 100%;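 note: cells exposed to compound for 16 h at 37 °C before reading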
Summary of the method: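 Jurkat cells (5000/well) in complete medium exposed 16 h at 37 C; caspase-3/7 activity read by Caspase-Glo luminescence after 20 min at room temperature. Normalized to DMSO and 100 uM tamoxifen; AC50 from Hill fits.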

[16] = Cellular Toxicity (caspase-3) HUV-EC-C (AID 656); settings: HUV-EC-C cells, caspase-3 activation (apoptosis), vehicle = 0, 100 µM tamoxifen = 100%; series mostly up to 92.2 µM
Summary of the method: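 HUV-EC-C cells (1000/well) in complete medium, compound-treated 16 h at 37 °C; caspase-3/7 activity read by Caspase-Glo 3/7 luminescence. Normalized to DMSO (basal) and 100 uM tamoxifen (100%); AC50 from Hill-equation concentration-response fits.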

[17] = Cellular Toxicity (caspase-3) SHSY5Y (AID 657); settings: SH-SY5Y caspase-3 activation, DMSO zero, 10 µM staurosporine = 100%; series mostly up to 91.7 µM
Summary of the method: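 SH-SY5Y human neuroblastoma cells, 1500/well, exposed to compound for 16 hours at 37 °C in complete medium. Caspase-3/7 activity read by Caspase-Glo luminescence after 1 hr at room temperature, normalized to DMSO and 10 uM staurosporine; AC50 from Hill fit.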

[18] = Cellular Toxicity (caspase-3) BJ (AID 658); settings: BJ fibroblasts, luminescence, normalized: DMSO 0%, staurosporine 100%; series mostly up to 91.7 µM
Summary of the method: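 Caspase-Glo 3/7 luminescence, read 1 hr after reagent at room temperature, in normal BJ fibroblasts exposed 16 hours at 37 °C. AC50 values from Hill-equation concentration-response, scaled between DMSO basal and 10 uM staurosporine as 100%.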

[19] = Cellular Toxicity (caspase-3) MRC-5 (AID 659); settings: MRC-5 cells, luminescence, normalized: DMSO 0%, 10 µM staurosporine 100%; series mostly up to 91.7 µM
Summary of the method: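 Luminescent Caspase-Glo 3/7 read-out (1 h, room temperature) after a 16 h, 37 °C compound exposure of MRC-5 lung fibroblasts at 1500 cells/well. Concentration-response AC50 from Hill equation; 0% DMSO, 100% 10 uM staurosporine.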

[20] = Cell Viability - MRC5 (AID 434; calls by dose curve;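 note: potency is the fitted concentration of half-maximal effect; potency reflects cytotoxicity seen as loss of intracellular ATP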); settings: MRC5 lung fibroblast viability, qHTS
Summary of the method: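 AC50 values come from Hill-equation fits of intracellular ATP loss, measured by CellTiter-Glo luminescence. Normal lung fibroblasts (MRC5) had 40 hr compound treatment at 37 C, normalized between DMSO and 100 uM tamoxifen.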

Cc1cccc(C)c1[N+](=O)[O-]
inactive: Potency [1] > 92 µM | Potency [2] > 92 µM | Potency [3] > 92 µM | Potency [4] > 92 µM | Potency [5] > 92 µM | outcome [6] | activity change, negative = cytotoxicity [7] -11.3% | Potency [8] | Potency [9] | Potency [10] | Potency [11] | Potency [12] | Potency [13] | Potency [14] | caspase-3 activation [15] 0.339% | outcome [16] | outcome [17] | outcome [18]

Nc1ccc(Cl)cc1[N+](=O)[O-]
inactive: Potency [1] > 92 µM | Potency [2] > 92 µM | Potency [3] > 92 µM | Potency [4] > 92 µM | Potency [5] > 92 µM | outcome [6] | activity change, negative = cytotoxicity [7] -24.6% | Potency [8] | Potency [9] | Potency [10] | Potency [11] | Potency [12] | Potency [14] | outcome [16] | outcome [17] | outcome [18] | outcome [19]

O=[N+]([O-])c1ccc(CCO)cc1
inactive: Potency [1] > 92 µM | Potency [2] > 92 µM | Potency [3] > 92 µM | Potency [4] > 92 µM | Potency [5] > 92 µM | activity change, negative = cytotoxicity [7] -10.2% | Potency [9] | Potency [10] | Potency [11] | Potency [12] | Potency [13] | Potency [14] | caspase-3 activation [15] -1.91% | outcome [17] | outcome [18] | outcome [19]

COc1ccc(N)c(C)c1
inactive: Potency [1] > 92 µM | Potency [2] > 92 µM | Potency [3] > 92 µM | Potency [4] > 92 µM | Potency [5] > 92 µM | outcome [6] | activity change, negative = cytotoxicity [7] 11.2% | Potency [8] | Potency [9] | Potency [10] | Potency [11] | Potency [12] | Potency [13] | Potency [14] | caspase-3 activation [15] 0.894% | outcome [16] | outcome [17] | outcome [18] | outcome [19]

BrC/C=C/CBr
inactive: Potency [1] > 92 µM | Potency [2] > 92 µM | Potency [3] > 92 µM | Potency [4] > 92 µM | Potency [20] > 92 µM | activity change, negative = cytotoxicity [7] 6.2% | Potency [8] | Potency [9] | Potency [10] | Potency [11] | Potency [12] | Potency [13] | Potency [14] | caspase-3 activation [15] 1.67% | outcome [17] | outcome [18]

CC/C=C1/OC(=O)c2ccccc21
inactive: Potency [1] > 92 µM | Potency [2] > 92 µM | Potency [3] > 92 µM | Potency [4] > 92 µM | Potency [5] > 92 µM | outcome [6] | activity change, negative = cytotoxicity [7] 3.1% | Potency [8] | Potency [9] | Potency [10] | Potency [11] | Potency [12] | Potency [13] | Potency [14] | caspase-3 activation [15] -0.618% | outcome [16] | outcome [17] | outcome [18] | outcome [19]
